These results are taken from PubChem BioAssay (NCI).

Test systems include HCT-15 colon; HT29 colon; SNB-75 CNS; SNB-19 CNS; U251 CNS; PC-3 prostate; SK-MEL-5 melanoma; UACC-62 melanoma; LOX IMVI melanoma; SK-MEL-28 melanoma; SK-MEL-2 melanoma; EKVX NSCLC; SN12C renal; TK-10 renal; ACHN renal; CAKI-1 renal; A498 renal; CCRF-CEM leukemia; MOLT-4 leukemia; UO-31 renal.
Holding throughout (assay): NCI-60 one-dose screen, 48 h (100 = growth as untreated, 0 = no growth, -100 = all killed)
What all share (conditions): 10 µM

Compounds without any hit were thinned out: in the full panel of roughly 83,000, 20% have a hit.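 Interpretation: 100, growth as untreated; towards 0, rising growth inhibition; 0, no net growth; 0 to -100, cell death. Compounds scoring below 10 were considered active.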 Values without a mark were called inactive. Calls of active or inactive are those of the source.

With `O=C(c1ccc([N+](=O)[O-])c([N+](=O)[O-])c1O)n1[nH]c(=O)c2ccccc2c1=O`, the growth in the test on HCT-15 colon is 39.1%; with HT29 colon it was 66.7%; with SNB-75 CNS it was 93.5%; with SNB-19 CNS, 72.9%; in the test on U251 CNS it was 61.1%; in the test on PC-3 prostate, 74.1%. Besides, the growth in the test on SK-MEL-5 melanoma is 77.8%; with UACC-62 melanoma it was 60.3%; in the test with LOX IMVI melanoma it was 56.6%; with SK-MEL-28 melanoma, 92.7%; with SK-MEL-2 melanoma it was 76.1%; in the test on EKVX NSCLC, 66.4%. Besides, the growth is 70.2% in the test on SN12C renal; 120% with TK-10 renal; 76.6% in the test with ACHN renal; 82.4% in the test with CAKI-1 renal; 133% in the test on A498 renal; 30.5% in the test on CCRF-CEM leukemia. Besides, the growth with MOLT-4 leukemia is 36.3%.
Regarding `O=c1[nH]c2ccccc2cc1CSc1ccc(Nc2nccc(-c3ccc4c(c3)OCO4)n2)cc1`, the growth with HCT-15 colon was 84.1%; in the test on HT29 colon it was 74.3%; in the test with SNB-75 CNS it was 105%; in the test on SNB-19 CNS, 88.7%; in the test with U251 CNS it was 75.8%; in the test on PC-3 prostate, 88.9%. The growth in the test with SK-MEL-5 melanoma was 94.5%; with UACC-62 melanoma, 96.2%; in the test with LOX IMVI melanoma, 58.7%; in the test with SK-MEL-28 melanoma, 105%; with SK-MEL-2 melanoma, 108%; with EKVX NSCLC, 94.2%. For the same compound, the growth in the test on SN12C renal was 96%; in the test with TK-10 renal, 89.4%; in the test with ACHN renal, 94.7%; in the test on CAKI-1 renal it was 98%; with A498 renal, 121%; in the test with CCRF-CEM leukemia, 98.4%. For the same compound, the growth with MOLT-4 leukemia was 102%.
With `COc1cc(/C=C/C(=O)c2ccc(NC(=O)CSc3nnc(-c4c[nH]c5ccccc45)n3-c3ccccc3)cc2)cc(OC)c1OC`, the growth was 23.5% with HCT-15 colon; 51% with HT29 colon; 94.9% in the test with SNB-75 CNS; 68.9% in the test with SNB-19 CNS; 18.7% with U251 CNS; 65.6% in the test on PC-3 prostate. Also, the growth in the test on SK-MEL-5 melanoma is 90.2%; in the test with UACC-62 melanoma, 59.1%; with LOX IMVI melanoma, 4.61% (active); in the test on SK-MEL-28 melanoma, 104%; in the test on SK-MEL-2 melanoma it was 99.9%; in the test on EKVX NSCLC it was 90.6%. Also, the growth was 74.2% with SN12C renal; 75% with UO-31 renal; 89.3% with ACHN renal; 95.7% in the test with CAKI-1 renal; 138% in the test on A498 renal; 60.5% with CCRF-CEM leukemia. Further, the growth in the test on MOLT-4 leukemia is 41.5%.
Regarding `CCCCCc1ccc(S(=O)(=O)N(C(C)=O)c2cc(-c3csc(N(C)C(C)=O)n3)ccc2N2CCN(C)CC2)cc1`, the growth is -89.7% (active) in the test with HCT-15 colon; -52.5% (active) in the test on HT29 colon; 73% with SNB-75 CNS; 32.2% in the test with SNB-19 CNS; -36.2% (active) with U251 CNS; 26.5% with PC-3 prostate. The growth with SK-MEL-5 melanoma is -16% (active); with UACC-62 melanoma, -88.2% (active); in the test on LOX IMVI melanoma it was -99.8% (active); in the test on SK-MEL-28 melanoma, -94.3% (active); in the test on SK-MEL-2 melanoma it was 35.1%; with EKVX NSCLC, 62.7%. Moreover, the growth in the test on SN12C renal was 21.2%; in the test with UO-31 renal, 41.8%; in the test on ACHN renal, 30.1%; with CAKI-1 renal, 31.8%; in the test with A498 renal it was 123%; in the test on CCRF-CEM leukemia, -7.22% (active).
As to `CCN1CCN(Cc2ccc(NC(=O)c3cccc(-n4cc(-c5ccc(NC(C)=O)nc5)nn4)c3)cc2C(F)(F)F)CC1`, the growth in the test on HCT-15 colon was 83.9%; in the test with HT29 colon, 61.7%; in the test with SNB-75 CNS it was 104%; in the test with SNB-19 CNS, 122%; in the test on U251 CNS it was 86.6%; with PC-3 prostate, 112%. Further, the growth in the test on SK-MEL-5 melanoma was 87.3%; in the test with UACC-62 melanoma, 82.4%; in the test on LOX IMVI melanoma, 72.4%; in the test on SK-MEL-28 melanoma, 53.3%; in the test with SK-MEL-2 melanoma, 106%; with EKVX NSCLC, 105%. For the same compound, the growth with SN12C renal is 95.9%; in the test on UO-31 renal, 107%; in the test on ACHN renal, 109%; in the test with CAKI-1 renal, 88.9%; with A498 renal, 213%; with CCRF-CEM leukemia, 39.2%. Also, the growth in the test with MOLT-4 leukemia is 80.3%.
`Cc1cc(C)nc(NS(=O)(=O)c2ccc(N/C(N)=N/c3nccc(-c4cccs4)n3)cc2)n1`: the growth in the test with HCT-15 colon was 97.4%; in the test with HT29 colon, 108%; in the test on SNB-75 CNS, 78.6%; in the test on SNB-19 CNS, 100%; in the test on U251 CNS it was 102%; in the test with PC-3 prostate it was 86.6%. Also, the growth with SK-MEL-5 melanoma is 96.2%; with UACC-62 melanoma, 96.3%; in the test on LOX IMVI melanoma it was 77.8%; in the test on SK-MEL-28 melanoma, 106%; with SK-MEL-2 melanoma, 108%; with EKVX NSCLC, 83.5%. Moreover, the growth was 96.9% with SN12C renal; 59.1% in the test with UO-31 renal; 94.8% in the test with ACHN renal; 74.2% with CAKI-1 renal; 117% with A498 renal; 95% in the test with CCRF-CEM leukemia. Besides, the growth with MOLT-4 leukemia was 96.8%.
Consider `C=CC(=O)Nc1ccc(C(=O)/C=C/c2ccc(N(C)CCF)cc2)c(O)c1`, for which the growth in the test with HCT-15 colon is -52% (active); in the test with HT29 colon, -61.4% (active); in the test with SNB-75 CNS, -8.38% (active); with SNB-19 CNS, -15.6% (active); with U251 CNS, -94.7% (active); in the test on PC-3 prostate, 6.54% (active). The growth with SK-MEL-5 melanoma is -90.7% (active); in the test on UACC-62 melanoma, -42.6% (active); with LOX IMVI melanoma it was -81% (active); in the test with SK-MEL-28 melanoma, -77.8% (active); in the test with SK-MEL-2 melanoma, -53.4% (active); with EKVX NSCLC, -25% (active). The growth with SN12C renal was -60.2% (active); with UO-31 renal, -96.6% (active); in the test on ACHN renal it was -68.6% (active); in the test with CAKI-1 renal, -90.8% (active); with A498 renal it was 17.5%; in the test with CCRF-CEM leukemia, 13.1%. Moreover, the growth in the test with MOLT-4 leukemia is -3.17% (active).
On to `Cc1ccc(-c2cc(-c3cc4ccccc4nc3Cl)[nH]c(=S)n2)cc1`, for which the growth is 30.2% in the test with HCT-15 colon; 43.3% with HT29 colon; 66.2% with SNB-75 CNS; 71.1% with SNB-19 CNS; 71.8% in the test with U251 CNS; 53.1% in the test on PC-3 prostate. In addition, the growth in the test on SK-MEL-5 melanoma was -11% (active); in the test on UACC-62 melanoma it was 21.5%; in the test with LOX IMVI melanoma it was 53.6%; in the test on SK-MEL-28 melanoma it was 47.4%; in the test on SK-MEL-2 melanoma it was 11.8%; in the test on EKVX NSCLC it was 50%. Further, the growth is 63.8% in the test with SN12C renal; 107% with TK-10 renal; 46.5% in the test with ACHN renal; 61.5% in the test with CAKI-1 renal; 79.5% with A498 renal; 33.2% in the test on CCRF-CEM leukemia. In addition, in the test on MOLT-4 leukemia, the growth was 17.5%.
